In PubChem BioAssay (NCATS):
Records with an inconclusive call do not appear. The source made the active and inactive calls. Unless noted, the call rests on the fitted dose curve; in most records, active means well fitted curve in the direction sought with a large enough effect; inconclusive means small, poorly fitted or top-dose-only effect, or another doubt; inactive means no such curve, though single readings can be large; an effect the other way counts as inactive or inconclusive.

What was measured:
[1] = molecular target: Cytochrome P450 3A4 (Homo sapiens) (UniProt P08684); assay: qHTS Assay for Inhibitors and Substrates of Cytochrome P450 3A4 (AID 884); conditions: recombinant CYP3A4, Luciferin-PPXE luminescence; series mostly up to 57.1 µM; further: potency means the concentration at half of the fitted maximal effect; nearly all actives have a fitted effect of over 50% in size
Procedure, shortened: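 Luminescent readout of luciferin produced by CYP3A4 (20 nM) dealkylation of Luciferin-PPXE, 25 uM (its KM). NADPH-driven reaction ran 60 min at RT after 10 min compound preincubation; data scaled to 57 uM ketoconazole as 100% inhibition.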

[2] = molecular target: Cytochrome P450 3A4 (Homo sapiens) (UniProt P08684); assay: qHTS Assay for Activators of Cytochrome P450 3A4 (AID 885); conditions: recombinant CYP3A4, Luciferin-PPXE luminescence, 60 min; series mostly up to 57.1 µM; further: nearly all actives have a fitted effect of over 65% in size
Procedure, shortened: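 Human CYP3A4 dealkylates Luciferin-PPXE to luciferin, which luciferase detection converts to light. Substrate was at its KM (25uM), buffer 200mM KPO4, reaction 60 min at RT.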

[3] = test system: Zika virus NS2B-NS3 protease; assay: Primary screen GU AMC qHTS for Zika virus inhibitors (AID 1347154); conditions: Zika NS2B-NS3 unlinked protease, AMC fluorogenic substrate; series mostly up to 54.1 µM;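 further: 0% = no-inhibitor control and -100% = no-enzyme control; nearly all actives have a fitted effect of over 70% in size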
Procedure, shortened: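 Unlinked Zika NS2B hydrophilic domain–NS3 protease complex at 25 nM in 10 mM Tris-HCl pH 8.0, 0.01% Tween 20, with an AMC peptide substrate. Fluorescence change (340/450 nm) over 15 min at room temperature, normalized to controls, fitted to 4-parameter Hill.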

[4] = Confirmatory qHTS for small molecule stabilizers of the endoplasmic reticulum resident proteome: Secreted ER Calcium Modulated Protein (SERCaMP) assay (AID 1508628); conditions: SERCaMP secreted luciferase ER calcium/proteostasis reporter; series mostly up to 76.3 µM; further: on the % scale 0 is the no-effect control and ±100 the full control effect; nearly all actives have a fitted effect of over 40% in size
Procedure, shortened: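 GLuc-SERCaMP-expressing SH-SY5Y cells, pretreated 16 h with compound, are challenged with thapsigargin to empty ER calcium stores; after 4 h, coelenterazine is added directly to the medium and luminescence is imaged.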

[5] = Cell Viability qHTS for small molecule stabilizers of the endoplasmic reticulum resident proteome (AID 1508629); conditions: cell viability counter-screen, 100 nM thapsigargin for final 4 h;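 further: compound exposure about 46 h in total before the viability read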; further: potency means the concentration at half of the fitted maximal effect
[6] = Primary qHTS for small molecule stabilizers of the endoplasmic reticulum resident proteome: Secreted ER Calcium Modulated Protein (SERCaMP) assay (AID 1508630); conditions: SH-SY5Y GLuc-SERCaMP (Gaussia luciferase released on ER calcium loss) secretion, thapsigargin, luminescence; series mostly up to 38.4 µM; further: on the % scale 0 is the no-effect control and ±100 the full control effect
Procedure, shortened: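 The SH-SY5Y reporter protocol was run at 3 concentrations up to 38.3 uM (primary) or 11 concentrations (follow-up): 16 h compound, 100 nM thapsigargin for 4 h, then extracellular luciferase luminescence.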

[7] = AP1 Signaling Pathway (AID 357; active means well fitted curve in either direction with a large enough effect, not every such curve was filed as active; further: on the % scale 0 is the no-effect control and ±100 the full control effect); conditions: ME-180 AP-1-bla reporter, EGF-induced, beta-lactamase ratio, 5 h; at 38 µM (top of the series)
Procedure, shortened: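 AP-1-bla ME-180 cells with beta-lactamase reporter under AP-1 response element, stimulated with EC50 EGF; compounds titrated, 5 hours at 37 degrees Celsius. CCF4 read at 460/530 nm ratio; positive and negative modulators judged by AC50.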

[8] = molecular target: Cytochrome P450 1A2 (Homo sapiens) (UniProt P05177); assay: p450-cyp1a2 (AID 410; calls by dose curve;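 further: -100% = full effect of reference inhibitor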); conditions: recombinant CYP1A2, luciferin-ME demethylation, luminescence; series mostly up to 57 µM
Procedure, shortened: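 Read-out is luminescence from luciferin produced by CYP1A2 demethylation of Luciferin-ME (100uM, at Km). Detection reagent stopped the 60 min NADPH-dependent reaction; signals were normalized to 57 uM furafylline.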

[9] = NFAT Signaling Pathway (AID 444; active means well fitted curve in either direction with a large enough effect, not every such curve was filed as active;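 further: carbachol stimulus at about its EC50 of 1 µM final; on the % scale 0 is the no-effect control and ±100 the full control effect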); conditions: Jurkat NFAT-bla M1, carbachol, beta-lactamase ratio, 5 h; at 38 µM (top of the series)
Procedure, shortened: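 Jurkat cells with NFAT-driven β-lactamase reporter and co-expressed M1 receptor, stimulated with carbachol (final 1 uM, ~EC50), compound titration, 5 h at 37 °C. CCF4 loaded 1 h at RT; 460/530 nm ratio gave %activity and AC50.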

[10] = Stat Signaling Pathway (AID 446; active means well fitted curve in either direction with a large enough effect, not every such curve was filed as active;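 further: ME-180 cervical cancer cells given 40 pM IL-6 alongside compound; SIE-controlled beta-lactamase reporter measured as 460/530 nm FRET emission ratio; on the % scale 0 is the no-effect control and ±100 the full control effect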); conditions: ME-180 (cervical carcinoma) SIE beta-lactamase reporter, IL-6 stimulated, 5 h; at 38 µM (top of the series)
Procedure, shortened: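 Normalization used AC90 stimulation (300 pM IL-6) and AC90 inhibition (125 nM pan-JAK inhibitor at 40 pM IL-6). The underlying signal is SIE-driven beta-lactamase in ME-180 cells after 5 h IL-6 exposure with compound.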

[11] = molecular target: Glucocorticoid receptor (Homo sapiens) (UniProt P04150); assay: GR-GFP Redistribution (AID 450;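 active means compounds whose dose series gives a full or clear partial fitted curve of increased nuclear translocation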; further: potency means the concentration at half of the fitted maximal effect); conditions: U2OS GR-GFP nuclear translocation, laser cytometry, 2 h
[12] = molecular target: Glucocorticoid receptor (Homo sapiens) (UniProt P04150); assay: GR-EFC Redistribution (AID 451; calls by dose curve; further: potency means the concentration at half of the fitted maximal effect); conditions: CHO-K1 GR-EFC translocation, beta-gal luminescence, 2 h
Procedure, shortened: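 CHO-K1 cells expressing nuclear EA and GR-ED fragments of b-gal; compounds titrated up to 46 uM final, 2 h at 37 C. GR nuclear translocation read as complemented b-gal luminescence after 1 h RT detection.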

[13] = molecular target: Mitogen-activated protein kinase 10 (Mus musculus) (UniProt Q61831); assay: JNK3 AlphaScreen Assay (AID 530; active means well fitted curve in either direction with a large enough effect, not every such curve was filed as active); conditions: JNK3 lysate, c-Jun phosphorylation; series mostly up to 57.1 µM
Procedure, shortened: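 HepG2 lysate (IL-1b/TNFa pre-activated) + biotin-GST-cJun 1-79 + anti-pSer73 cJun; cpd titration, 15 min RT; ATP 10 uM start; Tris pH 7.6, MgCl2, DTT, vanadate; beads in EDTA buffer; AlphaScreen.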

[14] = molecular target: 3',5'-cyclic-AMP phosphodiesterase 4B (Homo sapiens) (UniProt Q07343); assay: qHTS Assay for Inhibitors of PDE-IV (AID 607; active means well fitted activation curve with a large enough effect in the main read-out, with a control signal flat, not every such curve was filed as active; further: % of control where 0% means no effect); conditions: HEK293 ACTOne CNG channel cells, membrane potential fluorescence; series mostly up to 22.9 µM
Procedure, shortened: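 HEK293 ACTOne cells with CNG channel (1000/well), endogenous PDE4; membrane potential dye, compounds up to 22.9 uM final. Fluorescence Ex 535/Em 590; RO 20-1724 (100 uM final) as reference.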

[15] = molecular target: Cytochrome P450 2C9 (Homo sapiens) (UniProt P11712); assay: qHTS Assay for Inhibitors and Substrates of Cytochrome P450 2C9 (AID 883); conditions: recombinant CYP2C9, luciferin-H luminescence, 60 min; series mostly up to 57.1 µM; further: on the % scale 0 is the no-effect control and ±100 the full control effect; nearly all actives have a fitted effect of over 60% in size
Procedure, shortened: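 10nM CYP2C9 + 100uM Luciferin-H (=KM), 25mM KPO4; cpd 10 min 37C; NADPH regen, 60 min 37C; stop/detect with P450 Glo-Buffer 20 min; luminescence. Norm. to 57uM sulphaphenazole as full inhibition.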

[16] = molecular target: Cytochrome P450 2D6 (Homo sapiens) (UniProt P10635); assay: qHTS Assay for Inhibitors and Substrates of Cytochrome P450 2D6 (AID 891); conditions: recombinant CYP2D6, luciferin-ME EGE luminescence; series mostly up to 57.1 µM;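 further: luciferin methyl ether substrate demethylated by CYP2D6 with NADPH regeneration; on the % scale 0 is the no-effect control and ±100 the full control effect; nearly all actives have a fitted effect of over 60% in size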
Procedure, shortened: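 Luminescent read-out of luciferin formed by 5 nM human CYP2D6 demethylating 30 uM Luciferin-ME EGE (Km level) over 60 min at room temperature after NADPH regeneration addition. Data normalized to full inhibition by 1.43 uM quinidine.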

[17] = molecular target: DNA dC->dU-editing enzyme APOBEC-3G (Homo sapiens) (UniProt Q9HC16); assay: qHTS for inhibitors of Vif-A3G interactions: Validation (AID 588379); conditions: Vif-A3G protein interaction assay; series mostly up to 46.1 µM; further: 0% is about no effect
Procedure, shortened: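 Yellow fluorescence (Ex 488, Em 500-530) of Vif-coexpressing HeLa A3G-eYFP cells, scanned by Acumen cytometer, reports blocked A3G degradation. Cells plated at 700/well overnight at 37 deg C before compound addition, then a further overnight compound incubation at 37 deg C.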

Sequence of Cytochrome P450 3A4 (Homo sapiens) (P08684 whole entry, looked up): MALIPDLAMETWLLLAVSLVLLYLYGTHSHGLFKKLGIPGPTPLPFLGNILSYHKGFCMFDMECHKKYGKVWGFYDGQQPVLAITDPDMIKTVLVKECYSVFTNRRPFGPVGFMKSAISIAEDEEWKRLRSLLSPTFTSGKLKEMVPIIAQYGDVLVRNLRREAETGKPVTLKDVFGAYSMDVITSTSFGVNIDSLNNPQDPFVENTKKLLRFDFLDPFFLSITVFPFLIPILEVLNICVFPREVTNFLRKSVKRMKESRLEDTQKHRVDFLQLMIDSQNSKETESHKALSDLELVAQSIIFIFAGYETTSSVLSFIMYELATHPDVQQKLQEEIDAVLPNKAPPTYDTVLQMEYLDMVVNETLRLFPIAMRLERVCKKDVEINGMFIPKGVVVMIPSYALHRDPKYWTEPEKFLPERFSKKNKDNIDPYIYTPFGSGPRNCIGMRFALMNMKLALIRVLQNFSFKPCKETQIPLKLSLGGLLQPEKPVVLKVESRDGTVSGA
Sequence of Glucocorticoid receptor (Homo sapiens) (P04150 whole entry, looked up, the tested form may be a part): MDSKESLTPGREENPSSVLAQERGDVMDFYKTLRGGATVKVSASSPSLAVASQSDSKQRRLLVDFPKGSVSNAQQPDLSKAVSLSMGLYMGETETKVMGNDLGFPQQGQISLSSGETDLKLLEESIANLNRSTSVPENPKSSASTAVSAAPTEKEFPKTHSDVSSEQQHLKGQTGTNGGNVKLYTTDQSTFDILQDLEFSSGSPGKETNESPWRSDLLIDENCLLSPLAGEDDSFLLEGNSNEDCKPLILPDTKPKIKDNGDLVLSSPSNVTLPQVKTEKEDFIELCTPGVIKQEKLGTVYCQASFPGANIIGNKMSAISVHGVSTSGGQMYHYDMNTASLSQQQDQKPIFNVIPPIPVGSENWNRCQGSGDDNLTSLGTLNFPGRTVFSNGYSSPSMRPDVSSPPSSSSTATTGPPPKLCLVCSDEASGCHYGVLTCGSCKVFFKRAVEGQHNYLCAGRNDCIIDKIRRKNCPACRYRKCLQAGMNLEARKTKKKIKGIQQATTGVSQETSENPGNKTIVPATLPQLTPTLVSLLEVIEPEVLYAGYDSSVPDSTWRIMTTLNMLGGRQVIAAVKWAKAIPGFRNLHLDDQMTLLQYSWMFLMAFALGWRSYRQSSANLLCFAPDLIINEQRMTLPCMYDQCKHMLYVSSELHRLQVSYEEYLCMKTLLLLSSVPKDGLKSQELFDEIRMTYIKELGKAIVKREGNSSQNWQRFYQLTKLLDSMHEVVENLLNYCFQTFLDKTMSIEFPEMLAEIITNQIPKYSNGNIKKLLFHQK
Sequence of 3',5'-cyclic-AMP phosphodiesterase 4B (Homo sapiens) (Q07343 whole entry, looked up): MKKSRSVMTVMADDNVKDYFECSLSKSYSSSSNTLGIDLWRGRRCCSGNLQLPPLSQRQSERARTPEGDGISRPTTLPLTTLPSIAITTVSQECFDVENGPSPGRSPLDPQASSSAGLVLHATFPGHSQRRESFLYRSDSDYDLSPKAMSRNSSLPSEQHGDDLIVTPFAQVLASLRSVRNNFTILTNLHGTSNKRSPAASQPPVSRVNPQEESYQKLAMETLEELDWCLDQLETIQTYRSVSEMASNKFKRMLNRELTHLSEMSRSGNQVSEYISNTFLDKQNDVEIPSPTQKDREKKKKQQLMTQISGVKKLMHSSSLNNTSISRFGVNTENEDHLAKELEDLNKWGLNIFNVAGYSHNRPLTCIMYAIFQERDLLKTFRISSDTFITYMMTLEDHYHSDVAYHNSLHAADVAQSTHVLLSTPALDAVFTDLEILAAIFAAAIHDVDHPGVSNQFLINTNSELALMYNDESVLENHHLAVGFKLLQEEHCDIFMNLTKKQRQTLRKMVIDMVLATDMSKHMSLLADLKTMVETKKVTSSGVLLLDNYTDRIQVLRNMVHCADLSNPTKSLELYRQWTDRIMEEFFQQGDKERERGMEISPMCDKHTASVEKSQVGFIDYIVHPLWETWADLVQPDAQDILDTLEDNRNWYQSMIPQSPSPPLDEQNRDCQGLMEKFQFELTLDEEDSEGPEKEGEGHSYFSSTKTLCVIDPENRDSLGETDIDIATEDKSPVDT
Sequence of DNA dC->dU-editing enzyme APOBEC-3G (Homo sapiens) (Q9HC16 whole entry, looked up): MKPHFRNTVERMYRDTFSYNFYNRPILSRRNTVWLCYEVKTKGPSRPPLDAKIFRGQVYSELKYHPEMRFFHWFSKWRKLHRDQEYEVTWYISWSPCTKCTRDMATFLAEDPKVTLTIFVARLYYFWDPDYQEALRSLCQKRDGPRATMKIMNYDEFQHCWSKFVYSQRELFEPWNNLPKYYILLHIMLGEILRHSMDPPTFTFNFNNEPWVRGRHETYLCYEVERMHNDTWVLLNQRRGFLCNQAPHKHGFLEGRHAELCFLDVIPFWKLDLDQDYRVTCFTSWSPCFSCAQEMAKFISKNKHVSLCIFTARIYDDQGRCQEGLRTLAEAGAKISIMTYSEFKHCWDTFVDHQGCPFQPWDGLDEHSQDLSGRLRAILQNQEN
Sequence of Cytochrome P450 2D6 (Homo sapiens) (P10635 whole entry, looked up): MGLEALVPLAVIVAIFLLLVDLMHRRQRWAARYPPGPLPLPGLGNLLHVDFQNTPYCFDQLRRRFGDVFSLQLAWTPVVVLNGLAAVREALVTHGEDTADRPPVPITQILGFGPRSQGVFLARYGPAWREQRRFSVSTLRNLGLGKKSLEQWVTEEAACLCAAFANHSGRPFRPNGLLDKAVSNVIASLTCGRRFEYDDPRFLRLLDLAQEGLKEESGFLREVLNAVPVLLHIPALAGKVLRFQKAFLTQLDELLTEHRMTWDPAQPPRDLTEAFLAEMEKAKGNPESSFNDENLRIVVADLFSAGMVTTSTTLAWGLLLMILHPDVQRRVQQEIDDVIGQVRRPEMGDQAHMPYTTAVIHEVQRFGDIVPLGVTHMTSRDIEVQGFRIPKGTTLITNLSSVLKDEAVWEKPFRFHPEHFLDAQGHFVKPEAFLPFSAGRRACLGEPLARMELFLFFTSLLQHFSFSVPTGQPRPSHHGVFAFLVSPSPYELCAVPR
Sequence of Cytochrome P450 1A2 (Homo sapiens) (P05177 whole entry, looked up): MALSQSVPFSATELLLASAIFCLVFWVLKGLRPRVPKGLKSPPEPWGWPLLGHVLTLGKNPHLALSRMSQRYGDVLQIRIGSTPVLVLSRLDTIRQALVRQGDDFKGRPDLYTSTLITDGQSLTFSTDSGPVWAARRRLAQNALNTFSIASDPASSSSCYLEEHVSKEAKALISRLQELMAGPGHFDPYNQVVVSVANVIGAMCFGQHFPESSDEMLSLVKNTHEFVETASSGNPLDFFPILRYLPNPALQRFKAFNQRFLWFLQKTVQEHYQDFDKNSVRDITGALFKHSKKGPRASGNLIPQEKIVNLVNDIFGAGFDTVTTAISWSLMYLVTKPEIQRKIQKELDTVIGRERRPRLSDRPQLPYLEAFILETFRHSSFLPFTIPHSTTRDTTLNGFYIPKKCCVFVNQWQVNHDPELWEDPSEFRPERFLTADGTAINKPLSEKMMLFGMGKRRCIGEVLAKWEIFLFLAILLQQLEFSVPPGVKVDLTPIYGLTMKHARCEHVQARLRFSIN
Sequence of Cytochrome P450 2C9 (Homo sapiens) (P11712 whole entry, looked up): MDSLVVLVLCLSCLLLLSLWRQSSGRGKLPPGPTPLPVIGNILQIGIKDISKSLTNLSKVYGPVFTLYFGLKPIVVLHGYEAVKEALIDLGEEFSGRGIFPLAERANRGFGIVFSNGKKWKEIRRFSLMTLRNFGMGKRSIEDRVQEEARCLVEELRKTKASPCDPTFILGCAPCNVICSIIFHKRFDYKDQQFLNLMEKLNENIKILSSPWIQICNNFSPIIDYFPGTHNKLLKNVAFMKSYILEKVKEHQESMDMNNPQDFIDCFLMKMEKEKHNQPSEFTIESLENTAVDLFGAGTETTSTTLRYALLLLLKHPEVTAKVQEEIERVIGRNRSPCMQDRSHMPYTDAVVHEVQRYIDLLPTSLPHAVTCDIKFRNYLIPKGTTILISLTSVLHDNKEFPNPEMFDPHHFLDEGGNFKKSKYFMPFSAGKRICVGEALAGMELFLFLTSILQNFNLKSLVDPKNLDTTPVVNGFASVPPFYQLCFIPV

COc1cccc(CCc2ccccc2OCC[C@@H]2C[C@@H](O)CN2C)c1
inactive: Potency [2] | Potency [3] | Potency [4]
active: Potency [1] 3.16 µM | Potency [5] 15.8 µM

Nc1ccccc1C(=O)C[C@H](N)C(=O)O
inactive: Potency [3] | Potency [6]

COc1ccc(/C=C\C(=O)Nc2ccccc2C(=O)O)cc1OC
inactive: activity change, negative = inhibition [7] -10.8% | Potency [8] | activity change, negative = inhibition [9] -3.53% | activity, negative = inhibition [10] 7.79% | Potency [11] > 46 µM | Potency [12] > 46 µM | Potency [13] | Potency [14] | Potency [15] | Potency [2] | Potency [16] | Potency [17] | Potency [3] | max response [5] -9.06%
